The results in this text go back to PubChem BioAssay AID1851 (National Center for Advancing Translational Sciences (NCATS), 2009).

The whole screen tested about 16,000 compounds, of which about 2,600 (16%) were called active. Inconclusive results (about 20%) are left out. Only a sample is shown. A number with no mark means an inactive call. Calls come from the whole dose curve; as a rule, active = well fitted curve in the direction sought with a large enough effect; inconclusive = small, poorly fitted or top-dose-only effect, or effect the other way; inactive = no such curve, though single readings can be large or run the other way.
% is set by controls: 0 for no effect and ±100 for the full control effect.

The target in the assay is Cytochrome P450 2D6 (Homo sapiens) (UniProt P10635). Description: Cytochrome panel assay with activity outcomes. The conditions noted are these: recombinant CYP, pro-luciferin dealkylation, luminescence, p450-cyp2d6; series mostly up to 57.1 µM; activity, negative = inhibition: at the top concentration.
Cytochrome P450 2D6 (Homo sapiens), sequence (P10635 whole entry, looked up): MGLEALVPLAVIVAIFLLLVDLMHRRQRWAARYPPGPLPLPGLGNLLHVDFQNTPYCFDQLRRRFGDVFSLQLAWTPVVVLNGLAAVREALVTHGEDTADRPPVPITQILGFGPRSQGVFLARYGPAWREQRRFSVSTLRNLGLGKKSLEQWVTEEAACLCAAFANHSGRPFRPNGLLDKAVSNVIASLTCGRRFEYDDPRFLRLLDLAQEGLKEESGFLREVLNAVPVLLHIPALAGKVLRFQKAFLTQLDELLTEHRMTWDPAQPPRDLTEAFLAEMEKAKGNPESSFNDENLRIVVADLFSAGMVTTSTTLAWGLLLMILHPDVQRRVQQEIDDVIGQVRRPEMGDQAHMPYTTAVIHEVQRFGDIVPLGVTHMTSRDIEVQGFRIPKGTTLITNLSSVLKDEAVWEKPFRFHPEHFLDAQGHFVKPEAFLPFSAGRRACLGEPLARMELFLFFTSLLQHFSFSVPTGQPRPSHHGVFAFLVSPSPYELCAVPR
Take `O=C(COC(=O)c1cccnc1Nc1cccc(C(F)(F)F)c1)NCc1ccc2c(c1)OCO2`: the AC50 – broadly, the midpoint of the concentration-response curve, whichever way the signal moves – is 1120 nM (active).

In the case of `CCOC(=O)CSC1=C(C#N)C(c2sccc2C)CC(=O)N1` (stereo unspecified), the “activity, negative = inhibition” value is 3.89%. Consider `O=C1NC(=O)[C@@](Cc2ccccc2)(c2cccnc2)N1`, for which the activity, negative = inhibition was 1.34% [at 11.4 µM]. Regarding `N#Cc1nc(COc2ccccc2Cl)oc1NCc1ccco1`, the AC50 is 2820 nM (active). Regarding `O=[N+]([O-])c1ccc(CSCc2ccc(Cl)cc2)cc1`, the activity, negative = inhibition was -20.5% [at 11.4 µM]. For the molecule `CCOC(=O)C1=NOC(CNC(=O)C2=NOC(CNC(=O)c3c(-c4ccccc4Cl)noc3C)C2)C1` (stereo unspecified), the “activity, negative = inhibition” value is -8.08%.

For `C[C@H]1CCCC=CC2C[C@H](OC(=O)CN(C)C)C[C@@H]2[C@@H](O)/C=C\C(=O)O1` (stereo partly specified), the activity, negative = inhibition was 9.34% [at 11.4 µM]. The same measure, in the same setting: for `CCOC(=O)C1=C(CSc2nc3ccccc3s2)NC(=O)NC1c1cccc([N+](=O)[O-])c1` (stereo unspecified) the value was -18.2%. For the molecule `O=C(c1ccco1)N1CCC[C@@]2(CCN(Cc3ccccc3)C2)C1`, the AC50 was 2000 nM (active).

As for `COc1ncc2nc(-c3ccc(F)cc3)c(=O)n(Cc3ccc(F)cc3)c2n1`, the “activity, negative = inhibition” value is 1.19%. With `COC(=O)C(NC(=O)c1ccc(Cl)cc1)(Nc1nc(C)cs1)C(F)(F)F` (stereo unspecified), the AC50 entry is “inactive”. Regarding `CCc1cc2c(=O)c(-c3nc4ccccc4n3C)c(C)oc2c(CN(CC)CC)c1O`, the “activity, negative = inhibition” value was -3.61%. Take `COCCn1c(=O)c(-c2cccc(C#N)c2)nc2cnc(N3CCNCC3)nc21`: the “activity, negative = inhibition” value is -6.32%.

`O=C(NCCc1c[nH]c2ccccc12)[C@H]1C[C@@H]1[C@H](NP(=O)(c1ccccc1)c1ccccc1)c1ccccc1`: the “activity, negative = inhibition” value is -6.77%.

For `CCOC(=O)C1=C(C)NC(C)=C(C(=O)OCC)C1c1sccc1C`, the “activity, negative = inhibition” value is -25.9%. In the case of `CCCn1c(N)[n+](CC(=O)c2ccco2)c2ccccc21`, the concentration at half-maximal activity (AC50) is 708 nM (active). On to `CCC(CC)C(=O)Nc1c2cnn(-c3ccccc3)c2nc(=O)n1-c1ccccc1`, for which the AC50 entry is “inactive”. With `O=C(c1cc(C(F)(F)F)cc(C(F)(F)F)c1)N1CCC2(CC1)CN(c1ccccc1)C2`, the “activity, negative = inhibition” value is 8.07%. In the case of `COc1ccc2[nH]cc(CCNc3ncncc3-c3cccc(NS(C)(=O)=O)c3)c2c1`, the AC50 was 3160 nM (active). Take `Cc1nc(SCC(=O)Nc2ccc(N3CCOCC3)cc2)nc(C)c1C`: the “activity, negative = inhibition” value was 14.7%. Same read-out and setting: for `Nc1ccc(S(=O)(=O)c2ccc(NC(=O)c3cccnc3)cc2)cc1` the value was -2.49% [at 11.4 µM].

For the molecule `CCCN(CCC)CCNC(=O)C1CCCN(S(=O)(=O)c2ccc3c(c2)oc(=O)n3C)C1` (stereo unspecified), the “activity, negative = inhibition” value is -10.6%. On the same count and under the same terms, next, `CO[C@@H]1COC(=O)CC=C[C@@H](C)[C@@H]2C=C[C@H](O)[C@@H](COC(=O)C/C=C\[C@H]1C)O2`: 13% [at 11.4 µM]. Same read-out and setting: for `Cc1ccc(N=Cc2nc(/C=C/c3cccc([N+](=O)[O-])c3)oc2O)cc1` the value was 5.21%; for `COc1ccc(Oc2nc(C)cc(C)c2S(=O)(=O)c2ccc(C)cc2)cc1`, -5.88%. On to `O=C1Nc2cc(C(=O)N3CCOCC3)ccc2SC1N1CCOCC1` (stereo unspecified), for which the “activity, negative = inhibition” value is 22.1%. The same measure, in the same setting: for `Cn1nnnc1SCc1ccccc1[N+](=O)[O-]` the value was -7.73%; for `Cc1cc(Oc2ccccc2)nc(NCc2ccccc2)n1`, -4.44%. In the case of `CC1(C)C(=O)C(c2ccccc2)=C2CN3C(=O)N(CCc4ccccc4)C(=O)C3(Cc3ccc(C(F)(F)F)cc3)C=C21` (stereo unspecified), the “activity, negative = inhibition” value is 9.81%. As to `CN1CCN(Cc2nc3cccc4c3c([n+]2[O-])-c2ccccc2-4)CC1`, the activity, negative = inhibition was -3.37% [at 11.4 µM]. Turning to `Cc1cc(C)c(S(=O)(=O)N2CCN(c3ccc([N+](=O)[O-])c(NCC4CCCO4)c3)CC2)c(C)c1` (stereo unspecified), the “activity, negative = inhibition” value is -0.0104%. Turning to `COc1ccc(C[N+](C)(C)N)cc1OC`, the activity, negative = inhibition is 0.726% [at 11.4 µM]. Still for that read-out and setting: for `Nc1[nH]c(=O)nc2c1ncn2[C@H]1O[C@@H](CO)[C@@H](O)[C@@H]1O` the value was 7.59% [at 11.4 µM]; for `O=C(NNC(=O)C1CC(c2cccnc2)=NO1)Nc1cccc(F)c1` (stereo unspecified), -21.5%.

With `O=C(c1ccco1)N1CCC2(CCN(Cc3ccccc3)CC2)CC1`, the AC50 was 3980 nM (active). Regarding `O=C(N/N=C\c1ccc(-c2ccccc2[N+](=O)[O-])o1)C1COc2cc3ccccc3cc2O1` (stereo unspecified), the “activity, negative = inhibition” value is 4.5%. For the molecule `COc1ccc(C2C3=C(CC(C)(C)CC3=O)Oc3ncn(CC(C)C)c(=N)c32)cc1` (stereo unspecified), the concentration at half-maximal activity (AC50) is 1000 nM (active).

Regarding `COc1ccc(OC)c2c(=S)c3ccccc3[nH]c12`, the “activity, negative = inhibition” value was 7.78%.

Consider `COc1ccc(-c2ccc(=O)n(CC(=O)Nc3nnc(C(C)C)s3)n2)cc1OC`, for which the “activity, negative = inhibition” value was 4.75%. The same measure, in the same setting: for `COc1ccc(S(=O)(=O)Nc2cccc(Cl)c2)cc1OC` the value was -24.4%.

Take `Cn1c(=O)c2cc(S(=O)(=O)NCCC(=O)NCCc3ccc(Cl)cc3)ccc2n(C)c1=O`: the AC50 is 15800 nM (active). Take `O=C(Nc1nnc(SCc2c(Cl)cccc2Cl)s1)C1CCCO1` (stereo unspecified): the “activity, negative = inhibition” value was -22.2%. `CCCC(=O)N1CCN(c2ccc(NC(=O)c3ccc(OCC)c([N+](=O)[O-])c3)cc2)CC1`: the “activity, negative = inhibition” value was 23.3%. For `Cn1c(=O)c2[nH]c(CCS)nc2n(C)c1=O`, the activity, negative = inhibition is 4.9% [at 11.4 µM]. Take `O=C(O)Cc1ccc(O)c(O)c1`: the “activity, negative = inhibition” value was -3.67%.

For the molecule `Nc1nc2c(nc(Br)n2[C@@H]2O[C@H]3COP(=O)(O)O[C@@H]3[C@H]2O)c(=O)[nH]1`, the “activity, negative = inhibition” value was -1.47%. With `O=C(c1cc(-c2ccccc2Cl)on1)N1CCN(C(=O)c2ccco2)CC1`, the “activity, negative = inhibition” value was -1.39%. Regarding `CCc1c(O)nc(SCC(=O)NC(C)(C)C)n(-c2ccccc2)c1=O`, the “activity, negative = inhibition” value was -8.15%. In the case of `O=C1C2ON(c3ccccc3)C(c3ccncc3)C2C(=O)N1c1ccccc1` (stereo unspecified), the “activity, negative = inhibition” value was 17.4%. On the same count and under the same terms, next, `CCNc1ncc2nc(CCc3ccccc3)c(=O)n(Cc3ccc(F)cc3)c2n1`: 2.94%. Take `CCN(c1ccccc1)c1cc(NC)[n+](C)c(C)n1`: the AC50 is 3980 nM (active). `COC(=O)C(C(=O)OC)C(C[N+](=O)[O-])c1ccc(OC)c(OC)c1` (stereo unspecified): the “activity, negative = inhibition” value was 11.8%. On the same count and under the same terms, for `Cn1cnc([N+](=O)[O-])c1Sc1nc(N)nc2c1ncn2Cc1ccccc1` the value was 15.1% [at 11.4 µM]. As to `Cc1cc(C)n2nc(SCC(=O)N/N=C/c3ccccc3F)nc2n1`, the “activity, negative = inhibition” value is 1.33%.

Turning to `Cc1nn(-c2ccccc2)c(N2CCCCC2)c1/C=N/O`, the “activity, negative = inhibition” value is -4.1%. For `CCCCN(CCCC)CCCOC(=O)c1ccc(N)cc1`, the AC50 was 6.31 nM (active).

With `Cc1ccc(N2C(=O)CSC2c2cccnc2)cc1F` (stereo unspecified), the “activity, negative = inhibition” value was -6.23%. On the same count and under the same terms, next, `CCN1C(=O)C2(SC(NC(C)=O)=NN2C(C)=O)c2cc(C)ccc21` (stereo unspecified): 12.7%. As for `Cc1noc(C)c1C(=O)N1CCC[C@@]2(CCN(Cc3ccccc3)C2)C1`, the AC50 was 7940 nM (active).

As for `CCOCCCNC(=O)C1CCN(S(=O)(=O)N2CC(C)CC(C)C2)CC1` (stereo unspecified), the “activity, negative = inhibition” value was -0.643%. Still for that read-out and setting: for `Cn1c([N+](=O)[O-])cnc1CN1CCN(CCO)CC1` the value was 10.5% [at 11.4 µM]; for `Cc1[nH]n(-c2ccccc2)c(=O)c1CCOC(=O)c1cccc(C(F)(F)F)c1`, -23.9%. Same read-out and setting: next, `CC(=O)N1CCC2(CC1)CCN(c1ccccn1)CC2`: 6.43%; `COCCn1c(=O)c(C)nc2cnc(N3CCNCC3)nc21`: -1.98%.

For the molecule `C=C1C=C(Br)C2(OCCCO2)[C@H]2OC12` (stereo partly specified), the activity, negative = inhibition is 3.88% [at 11.4 µM]. On the same count and under the same terms, next, `Cc1nnc(C)n1/N=C/c1ccc(-c2ccccc2)cc1`: -3.23%. With `COc1ccccc1-c1cc(-n2ccnc2)ncn1`, the AC50 is 12600 nM (active). On the same count and under the same terms, for `CN(C)Cc1ccccc1-c1cc(-n2ccnc2)ncn1` the value was 2510 nM (active). As to `CCN(CC(=O)Nc1ccc(N2CCOCC2)cc1)Cc1nc2ccccc2c(=O)[nH]1`, the “activity, negative = inhibition” value is 17.5%. `COc1ccc(CNc2nc3ccccc3n2Cc2ccccc2)cc1OC`: the AC50 is 794 nM (active). Regarding `CC(C)(C)C(=O)N1CCN(c2ccc([N+](=O)[O-])c(NCC3CCCO3)c2)CC1` (stereo unspecified), the “activity, negative = inhibition” value is -24.3%. The same measure, in the same setting: next, `N#Cc1cccc(NC(=O)N2CC[C@@]3(CCCN(C(=O)c4ccncc4)C3)C2)c1`: 4.68%. Regarding `Cc1ccnc(N2C(=O)C3C4CC(C(Br)C4Br)C3C2=O)c1` (stereo unspecified), the “activity, negative = inhibition” value is 38.8%.

Regarding `C#CCCCO/N=C1/[C@H]2O[C@@H]2[C@@H](O)[C@H]2[C@H]1CCn1c(=O)n(Cc3cc4c(cc3Cl)OCO4)c(=O)n12`, the activity, negative = inhibition was -0.473% [at 11.4 µM]. The same measure, in the same setting: for `CCOC(=O)c1cnn(CCOC(=O)C(C)(C)C)c1NC(=O)C(C)(C)C` the value was -4.94%; for `Cc1nc(-c2cccnc2)sc1C(N)=O`, 8.45%.

With `Cc1ccc(C(=O)O/N=C/c2c(Cl)n(C)c3ccccc23)cc1`, the “activity, negative = inhibition” value is 24.3%. Regarding `CCCCn1c(=N)n(CC(=O)c2ccco2)c2ccccc21`, the half-maximal activity concentration (AC50) was 708 nM (active). With `c1ccc(NN(Cc2cnccn2)c2ccccc2)cc1`, the activity, negative = inhibition was -16.2% [at 11.4 µM].

For `O=C(c1cc(C(F)(F)F)cc(C(F)(F)F)c1)N1CCC[C@@]2(CCN(c3ncccn3)C2)C1`, the “activity, negative = inhibition” value was -1.56%. For `C/C(=N/O)c1ccc2cc(Br)c3ccccc3c2c1`, the concentration at half-maximal activity (AC50) was 25.1 nM (active). In the case of `O=C(N[C@@H](c1ccccc1)[C@@H]1C[C@H]1C(=O)NCc1ccccn1)OCc1ccccc1`, the “activity, negative = inhibition” value was 1.41%. Same read-out and setting: for `Cc1nc(NS(=O)(=O)c2ccc(Br)cc2)c2c3c(sc2n1)CCC3` the value was -1.48%; for `O=C1N=C2SCCN2/C1=C\c1c(Cl)cccc1Cl`, -4.25%.

Consider `O=C(O)CCCSc1ccccc1`, for which the activity, negative = inhibition is 0.436% [at 11.4 µM]. `COc1cc(C2C(C#N)=C(N)OC3=C2C(=O)CCC3)cc(OC)c1OC(=O)N1CCOCC1` (stereo unspecified): the “activity, negative = inhibition” value was 3.07%. In the case of `Clc1ccc(CC[C@H](Cn2ccnc2)Sc2c(Cl)cccc2Cl)cc1`, the half-maximal activity concentration (AC50) was 1260 nM (active). With `COc1ccc(-n2c(CNC(=O)c3ccc(S(=O)(=O)N4CCCC4)cc3)n[nH]c2=S)cc1`, the AC50 entry was “inactive”.

Consider `COc1ccccc1CN1CC[C@@]2(CCCN(C(=O)c3ccco3)C2)C1`, for which the AC50 is 501 nM (active). Consider `CC(C)CC(=O)N1CCC(O)(CS(=O)(=O)Cc2ccc(Cl)cc2)CC1`, for which the “activity, negative = inhibition” value is -0.0163%. Turning to `c1ccc2nc(C3=NCCN3)cnc2c1`, the “activity, negative = inhibition” value is -1.42%. Same read-out and setting: for `CCC1=NN(C(=O)CCc2ccccc2)C(O)(C(F)(F)F)C1` (stereo unspecified) the value was -38.3%. Same read-out and setting: next, `CCOC(=O)c1cc(-c2ccccc2)sc1NC(=O)C(C)(C)C`: 19.9%; `Cc1ccc(NC(=O)NNS(=O)(=O)c2ccc(Br)cc2)cc1`: -4.79%.

For `COCCCNC(=O)C1CC(=O)N(CCc2ccc(OC)c(OC)c2)C1` (stereo unspecified), the “activity, negative = inhibition” value was 10.7%. The same measure, in the same setting: for `CC(C)C12CC[C@@]3(CC[C@H]4[C@@](C)(CCC[C@]4(C)C(=O)O)[C@@H]3C1)[C@@H](CN)C2` the value was 6.15% [at 11.4 µM].
